Targets with a hit are over-represented here; the source holds about 7,900 in all. About 0.6% of all pairs of compound and target were hits.
What was measured:
Assay in all cases: log2 fold change, soluble protein after heating vs DMSO (PISA); higher = thermal stabilisation; K562 cells, 10 uM, 30 min; active = over 0.2 and 3.5 SD of the protein, either way, in both replicates (recomputed)
[1] = compound: CC[C@@H]1C(=O)N(C)c2cnc(Nc3ccc(C(=O)NC4CCN(C)CC4)cc3OC)nc2N1C1CCCC1
Summary of the method: (§1)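 K562 cells at 2×10^6 cells/mL were treated for 30 min with 10 μM compound, and aliquots were heated for 3 min over 48°C-58°C before pooling. Extraction used PBS with 0.5% NP-40 at 4°C, and soluble protein was the supernatant after 21,000xg for 90 min, measured by TMTpro 16plex LC-MS/MS with channel sums equalised. Thermal stability values, relative to control samples and from duplicates, are log2 fold changes.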

[2] = compound: CC[C@@H]1C(=O)N(C)c2cnc(Nc3ccc(C(=O)N[C@H]4CC[C@H](N5CCN(CC6CC6)CC5)CC4)cc3OC)nc2N1C(C)C [volasertib]
Summary of the method: as §1

[3] = compound: CC[C@H](C)N1C=C(C2=C(C=C(C=C21)C3=CN=C(C=C3)N4CCNCC4)C(=O)NCC5=C(C=C(NC5=O)C)C)C
Summary of the method: as §1

[4] = compound: CC[C@H](C)[C@@H](C(=O)N[C@@H]([C@@H](C)O)C(=O)N[C@@H](CC(C)C)C(=O)[C@]1(CO1)C)NC(=O)[C@H]([C@@H](C)CC)N(C)C(=O)C [epoxomicin]
Summary of the method: as §1

[5] = compound: CCn1c(C(=O)N(C2CC2)C2CC2)cc2c3c(ncn3C)c(Nc3cc(C)n(C)n3)nc21
Summary of the method: as §1

[6] = compound: CN(C)CC(=O)Nc1ccc2[nH]c(=O)c3ccccc3c2c1
Summary of the method: as §1

[7] = compound: CN(CCOC1=CC=C(C=C1)C[C@H]2C(=O)NC(=O)S2)C3=CC=CC=N3 (racemic) [rosiglitazone]
Summary of the method: as §1

[8] = compound: CN1C2=C(C3=C1C(=O)N(N=C3)CC4=CC(=CC=C4)N)SC(=C2)S(=O)C
Summary of the method: as §1

[9] = compound: CCn1cc(-c2ccnc3[nH]c(-c4cccc(CN(C)C)c4)cc23)c(-c2ccc(NC(=O)N(C)C)cc2)n1
Summary of the method: as §1

[10] = compound: CN1CCC(CNc2ccc3ncc(-c4cccc(OC(F)(F)F)c4)n3n2)CC1
Summary of the method: as §1

Measured: log2 fold change

VPS72 isoform 2 (UniProt Q15906)
inactive: [1] -0.261 | [2] 0.135 | [3] -0.072 | [4] -0.107 | [5] 0.101 | [6] -0.052 | [7] 0.041 | [8] 0.043

TMEM9B (UniProt Q9NQ34)
UniProt Q9NQ34, sequence (Q9NQ34 whole entry, looked up): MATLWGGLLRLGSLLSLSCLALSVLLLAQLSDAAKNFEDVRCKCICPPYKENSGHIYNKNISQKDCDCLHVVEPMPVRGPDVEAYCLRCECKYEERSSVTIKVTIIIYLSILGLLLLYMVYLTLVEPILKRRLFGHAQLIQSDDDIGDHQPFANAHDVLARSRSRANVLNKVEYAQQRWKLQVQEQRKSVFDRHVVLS
inactive: [1] 0.035 | [2] -0.192 | [3] -0.011 | [4] 0.109 | [5] 0.035 | [9] 0.049 | [6] -0.023 | [7] 0.037 | [10] -0.054

USP9X (UniProt Q93008)
UniProt Q93008, sequence (Q93008 whole entry, looked up): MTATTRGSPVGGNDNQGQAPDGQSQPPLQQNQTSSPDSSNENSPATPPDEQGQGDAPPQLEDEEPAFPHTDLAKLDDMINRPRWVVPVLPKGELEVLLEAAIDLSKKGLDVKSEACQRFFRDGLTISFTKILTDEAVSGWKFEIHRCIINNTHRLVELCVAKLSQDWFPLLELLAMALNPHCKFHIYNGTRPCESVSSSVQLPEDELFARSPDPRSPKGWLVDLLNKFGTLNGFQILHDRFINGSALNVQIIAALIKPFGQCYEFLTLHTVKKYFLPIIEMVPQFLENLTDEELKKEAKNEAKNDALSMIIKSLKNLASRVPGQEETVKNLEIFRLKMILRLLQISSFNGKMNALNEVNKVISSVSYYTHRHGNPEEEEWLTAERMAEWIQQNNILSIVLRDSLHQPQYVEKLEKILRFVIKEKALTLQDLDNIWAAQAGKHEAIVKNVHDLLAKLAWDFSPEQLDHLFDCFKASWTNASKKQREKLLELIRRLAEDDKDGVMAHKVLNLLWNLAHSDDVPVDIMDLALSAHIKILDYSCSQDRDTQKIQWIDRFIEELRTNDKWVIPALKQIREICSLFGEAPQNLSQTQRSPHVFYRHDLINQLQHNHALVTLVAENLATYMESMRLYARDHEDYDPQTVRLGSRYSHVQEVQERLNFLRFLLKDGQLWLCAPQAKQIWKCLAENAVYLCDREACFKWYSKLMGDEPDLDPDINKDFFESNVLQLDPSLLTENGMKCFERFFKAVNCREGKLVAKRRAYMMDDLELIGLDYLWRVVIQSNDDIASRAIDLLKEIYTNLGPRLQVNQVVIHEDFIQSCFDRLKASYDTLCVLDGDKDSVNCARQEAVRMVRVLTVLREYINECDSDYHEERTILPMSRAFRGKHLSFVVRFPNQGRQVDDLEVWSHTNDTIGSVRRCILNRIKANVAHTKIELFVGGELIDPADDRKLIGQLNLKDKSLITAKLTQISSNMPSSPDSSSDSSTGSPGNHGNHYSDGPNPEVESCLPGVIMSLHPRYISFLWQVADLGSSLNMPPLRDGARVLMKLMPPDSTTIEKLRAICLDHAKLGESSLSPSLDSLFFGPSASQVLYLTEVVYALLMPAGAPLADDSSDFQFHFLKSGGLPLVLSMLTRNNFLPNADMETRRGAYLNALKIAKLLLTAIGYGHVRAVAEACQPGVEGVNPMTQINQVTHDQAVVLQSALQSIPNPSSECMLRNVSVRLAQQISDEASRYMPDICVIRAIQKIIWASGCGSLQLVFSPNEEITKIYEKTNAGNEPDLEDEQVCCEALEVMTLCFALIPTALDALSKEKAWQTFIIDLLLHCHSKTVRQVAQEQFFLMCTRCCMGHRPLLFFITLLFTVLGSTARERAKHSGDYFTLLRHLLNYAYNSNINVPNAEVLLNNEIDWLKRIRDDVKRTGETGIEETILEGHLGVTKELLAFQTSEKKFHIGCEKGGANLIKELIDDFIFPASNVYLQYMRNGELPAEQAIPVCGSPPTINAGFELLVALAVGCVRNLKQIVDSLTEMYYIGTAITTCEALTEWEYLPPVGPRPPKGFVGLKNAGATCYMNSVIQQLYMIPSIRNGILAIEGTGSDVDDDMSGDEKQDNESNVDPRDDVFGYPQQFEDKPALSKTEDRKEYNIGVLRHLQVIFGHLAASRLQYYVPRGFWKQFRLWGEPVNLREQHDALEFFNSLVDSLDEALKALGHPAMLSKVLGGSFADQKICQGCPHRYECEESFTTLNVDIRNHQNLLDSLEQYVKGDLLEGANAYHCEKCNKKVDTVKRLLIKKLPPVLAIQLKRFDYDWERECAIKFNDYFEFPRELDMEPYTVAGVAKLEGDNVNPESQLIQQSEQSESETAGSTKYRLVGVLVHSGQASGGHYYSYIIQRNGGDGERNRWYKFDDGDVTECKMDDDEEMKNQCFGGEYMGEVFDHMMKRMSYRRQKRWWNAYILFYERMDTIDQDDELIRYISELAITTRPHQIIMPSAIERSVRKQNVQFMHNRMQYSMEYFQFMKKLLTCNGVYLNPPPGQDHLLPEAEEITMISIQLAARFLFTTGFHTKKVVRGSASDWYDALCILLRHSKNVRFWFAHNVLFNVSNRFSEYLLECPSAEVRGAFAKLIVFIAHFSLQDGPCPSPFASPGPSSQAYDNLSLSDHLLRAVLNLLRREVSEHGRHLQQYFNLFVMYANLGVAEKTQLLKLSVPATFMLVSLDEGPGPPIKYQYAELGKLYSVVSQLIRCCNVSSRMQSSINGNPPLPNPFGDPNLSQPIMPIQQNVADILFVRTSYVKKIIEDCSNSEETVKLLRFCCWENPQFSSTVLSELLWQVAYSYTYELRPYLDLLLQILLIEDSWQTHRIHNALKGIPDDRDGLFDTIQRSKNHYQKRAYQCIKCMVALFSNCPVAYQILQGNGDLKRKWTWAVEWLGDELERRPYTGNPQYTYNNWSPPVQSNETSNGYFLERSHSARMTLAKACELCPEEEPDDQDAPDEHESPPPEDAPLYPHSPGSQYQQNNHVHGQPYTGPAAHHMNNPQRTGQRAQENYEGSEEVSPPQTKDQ
inactive: [1] -0.108 | [3] 0.038 | [4] 0.01 | [5] -0.027 | [9] -0.056 | [6] 0.01 | [7] 0.037 | [8] -0.028 | [10] -0.21
active: [2] -0.382

TMEM263 (UniProt Q8WUH6)
inactive: [2] -0.5 | [3] -0.03 | [4] 0.005 | [5] -0.004 | [9] -0.105 | [6] 0.024 | [7] 0.015 | [8] -0.057
active: [1] -0.462 | [10] -1.32

TXN2 (UniProt Q99757)
inactive: [1] -0.037 | [2] 0.051 | [3] -0.029 | [4] 0.082 | [5] -0.038 | [9] -0.089 | [6] -0.096 | [7] -0.027 | [8] 0.03 | [10] 0.083

WDR46, A0A0G2JJL1
inactive: [1] 0.388 | [2] 0.37 | [3] -0.068 | [4] -0.451 | [5] -0.108 | [6] -0.183 | [7] -0.177 | [8] 0.215

VPS39 (UniProt Q96JC1)
UniProt Q96JC1, sequence (Q96JC1 whole entry, looked up): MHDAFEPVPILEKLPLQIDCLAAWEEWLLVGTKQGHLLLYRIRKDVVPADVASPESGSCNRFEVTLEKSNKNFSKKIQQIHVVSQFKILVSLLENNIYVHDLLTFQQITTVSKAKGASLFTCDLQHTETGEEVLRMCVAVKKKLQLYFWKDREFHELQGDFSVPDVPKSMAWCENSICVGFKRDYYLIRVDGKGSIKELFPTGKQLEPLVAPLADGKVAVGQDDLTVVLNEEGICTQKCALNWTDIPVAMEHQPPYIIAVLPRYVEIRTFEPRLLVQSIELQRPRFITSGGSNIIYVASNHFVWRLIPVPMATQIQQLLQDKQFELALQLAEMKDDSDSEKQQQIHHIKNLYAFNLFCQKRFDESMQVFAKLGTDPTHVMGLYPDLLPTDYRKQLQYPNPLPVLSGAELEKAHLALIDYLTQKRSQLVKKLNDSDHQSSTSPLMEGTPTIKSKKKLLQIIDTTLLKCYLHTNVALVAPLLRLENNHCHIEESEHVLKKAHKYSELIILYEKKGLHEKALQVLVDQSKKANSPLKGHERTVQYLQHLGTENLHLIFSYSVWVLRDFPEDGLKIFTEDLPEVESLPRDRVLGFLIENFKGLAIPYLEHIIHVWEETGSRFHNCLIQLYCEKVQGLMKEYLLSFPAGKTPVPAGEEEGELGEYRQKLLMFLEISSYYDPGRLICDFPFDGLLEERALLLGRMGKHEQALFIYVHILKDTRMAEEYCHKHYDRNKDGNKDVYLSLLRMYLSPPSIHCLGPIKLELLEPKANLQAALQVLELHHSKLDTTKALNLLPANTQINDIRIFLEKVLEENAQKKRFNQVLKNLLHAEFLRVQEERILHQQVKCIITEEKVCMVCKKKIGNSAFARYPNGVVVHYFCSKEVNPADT
active: [2] -0.354
inactive: [1] -0.206 | [3] 0.054 | [4] -0.017 | [5] -0.033 | [9] -0.091 | [6] 0.022 | [7] 0.044 | [8] 0.008 | [10] -0.187

TRIM4 (UniProt Q9C037)
inactive: [1] 0.01 | [2] -0.042 | [3] 0.178 | [4] 0.111 | [5] 0.063 | [9] -0.069 | [6] 0.03 | [7] 0.021 | [10] 0.294

VRK2 (UniProt Q86Y07)
inactive: [1] 0.034 | [2] -0.049 | [3] 0.054 | [4] 0.021 | [5] -0.072 | [9] -0.005 | [6] -0.009 | [7] 0.019 | [8] -0.04
active: [10] 0.229

UCHL5 isoform 3 (UniProt Q9Y5K5)
inactive: [1] -0.008 | [3] 0.126 | [4] 0.293 | [5] 0.107 | [6] 0.074 | [7] 0.062
active: [2] -0.617

TMEM104 (UniProt Q8NE00)
inactive: [1] -0.019 | [2] 0.043 | [3] -0.033 | [4] -0.19 | [5] -0.027 | [9] 0.204 | [8] 0.12 | [10] 0.018

TSEN2 (UniProt Q8NCE0)
inactive: [1] -0.019 | [2] -0.146 | [3] 0.053 | [4] 0.078 | [5] -0.021 | [9] -0.082 | [6] 0.086 | [7] 0.077 | [8] -0.04 | [10] 0.034

TMEM8A (UniProt Q9HCN3)
inactive: [1] -0.11 | [2] 0.008 | [3] -0.108 | [5] 0.068 | [9] -0.037 | [6] -0.031 | [7] 0.009 | [8] 0.082 | [10] -0.104

WDCP (UniProt Q9H6R7)
UniProt Q9H6R7, sequence (Q9H6R7 whole entry, looked up): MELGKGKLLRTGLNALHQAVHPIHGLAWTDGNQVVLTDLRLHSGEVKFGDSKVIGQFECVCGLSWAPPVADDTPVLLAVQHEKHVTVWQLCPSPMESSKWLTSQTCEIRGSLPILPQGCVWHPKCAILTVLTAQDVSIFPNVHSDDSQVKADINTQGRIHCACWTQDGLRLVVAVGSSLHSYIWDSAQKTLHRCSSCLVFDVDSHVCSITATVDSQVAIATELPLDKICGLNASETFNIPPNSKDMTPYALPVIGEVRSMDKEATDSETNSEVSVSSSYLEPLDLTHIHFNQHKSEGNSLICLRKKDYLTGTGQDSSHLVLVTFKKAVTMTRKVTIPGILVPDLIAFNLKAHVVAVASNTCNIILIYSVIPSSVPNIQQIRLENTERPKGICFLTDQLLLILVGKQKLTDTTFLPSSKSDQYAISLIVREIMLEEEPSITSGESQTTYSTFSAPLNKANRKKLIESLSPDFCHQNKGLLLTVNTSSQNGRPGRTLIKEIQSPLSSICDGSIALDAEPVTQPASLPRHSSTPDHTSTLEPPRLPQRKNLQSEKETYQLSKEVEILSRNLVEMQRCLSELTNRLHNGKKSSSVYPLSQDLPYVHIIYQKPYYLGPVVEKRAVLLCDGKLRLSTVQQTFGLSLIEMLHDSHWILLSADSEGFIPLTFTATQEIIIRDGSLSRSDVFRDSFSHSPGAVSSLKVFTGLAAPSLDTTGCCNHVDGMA
active: [2] -0.477
inactive: [1] -0.196 | [3] 0.102 | [4] 0.127 | [5] -0.062 | [9] 0.071 | [6] 0.057 | [7] 0.047 | [8] 0.124 | [10] -0.019

TNFRSF8 (UniProt P28908)
inactive: [1] 0.134 | [2] 0.011 | [3] -0.034 | [4] 0.016 | [5] -0.003 | [9] -0.016 | [6] 0.009 | [7] -0.011 | [8] -0.051 | [10] 0.201

VDAC1 (UniProt C9JI87)
inactive: [1] 0.097 | [2] 0.08 | [3] -0.334 | [4] -0.007 | [5] 0 | [8] 0.21

TMEM128 (UniProt Q5BJH2)
inactive: [1] -0.076 | [2] -0.005 | [3] 0.015 | [4] 0.003 | [5] 0.006 | [6] 0.149 | [7] 0.032 | [8] -0.033

USP48 isoform 8 (UniProt Q86UV5)
inactive: [3] 0.144 | [4] -0.058 | [5] -0.03 | [9] -0.047 | [6] 0.195 | [7] 0.064 | [8] -0.013 | [10] -0.459
active: [1] -0.55 | [2] -0.84

VDAC1 (UniProt P21796)
UniProt P21796, sequence (P21796 whole entry, looked up): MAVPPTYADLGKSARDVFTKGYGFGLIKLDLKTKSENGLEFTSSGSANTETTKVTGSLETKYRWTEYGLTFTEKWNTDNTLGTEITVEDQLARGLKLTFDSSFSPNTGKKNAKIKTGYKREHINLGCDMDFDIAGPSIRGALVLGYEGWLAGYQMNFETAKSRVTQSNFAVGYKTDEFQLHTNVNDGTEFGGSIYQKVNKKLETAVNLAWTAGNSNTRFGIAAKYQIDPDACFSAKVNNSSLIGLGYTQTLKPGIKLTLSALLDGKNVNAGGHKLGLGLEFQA
inactive: [1] 0.019 | [2] 0.063 | [3] -0.013 | [4] 0.012 | [5] 0.023 | [9] -0.009 | [6] -0.005 | [8] -0.022 | [10] 0.055

TUBA4A (UniProt P68366)
active: [10] -0.261
inactive: [1] -0.024 | [2] -0.01 | [3] 0.007 | [4] 0.055 | [5] -0.002 | [9] -0.064 | [6] -0.013 | [7] 0.023 | [8] -0.168

TRAPPC6B (UniProt Q86SZ2)
inactive: [1] -0.015 | [2] -0.002 | [3] -0.011 | [4] 0.146 | [5] 0.009 | [9] -0.05 | [6] -0.01 | [7] -0.008 | [8] -0.026 | [10] -0.08

TRIM44 (UniProt Q96DX7)
inactive: [1] 0.003 | [2] -0.028 | [3] -0.024 | [5] 0.014 | [9] 0.005 | [6] -0.004 | [7] 0.035 | [8] -0.069 | [10] 0.041

UCHL5 (UniProt Q9Y5K5)
inactive: [1] -0.113 | [3] 0.074 | [4] 0.116 | [5] -0.017 | [9] -0.028 | [6] 0.04 | [7] 0.03 | [8] -0.003 | [10] -0.099
active: [2] -0.295

TXNL4B (UniProt Q9NX01)
inactive: [1] 0.075 | [2] -0.111 | [3] -0.036 | [5] -0.015 | [9] -0.069 | [6] 0.186 | [7] 0.056 | [8] 0.051 | [10] -0.053

VPS8 (UniProt Q8N3P4)
active: [2] -0.647 | [10] -0.332
inactive: [1] -0.087 | [3] 0.079 | [4] -0.015 | [5] -0.068 | [9] -0.038 | [6] 0.001 | [7] 0.118 | [8] -0.023

UBE3D (UniProt Q7Z6J8)
inactive: [1] -0.033 | [2] -0.053 | [3] 0.012 | [4] 0.031 | [5] 0.063 | [9] -0.023 | [6] -0.004 | [7] 0.003 | [8] -0.051 | [10] -0.016

TPR (UniProt P12270)
inactive: [1] 0.095 | [2] -0.034 | [3] -0.018 | [4] 0 | [5] 0.055 | [9] 0.067 | [6] -0.03 | [7] -0.02 | [8] -0.005
active: [10] 0.297

TMEM268 isoform 3 (UniProt Q5VZI3)
UniProt Q5VZI3, sequence (Q5VZI3 whole entry, looked up): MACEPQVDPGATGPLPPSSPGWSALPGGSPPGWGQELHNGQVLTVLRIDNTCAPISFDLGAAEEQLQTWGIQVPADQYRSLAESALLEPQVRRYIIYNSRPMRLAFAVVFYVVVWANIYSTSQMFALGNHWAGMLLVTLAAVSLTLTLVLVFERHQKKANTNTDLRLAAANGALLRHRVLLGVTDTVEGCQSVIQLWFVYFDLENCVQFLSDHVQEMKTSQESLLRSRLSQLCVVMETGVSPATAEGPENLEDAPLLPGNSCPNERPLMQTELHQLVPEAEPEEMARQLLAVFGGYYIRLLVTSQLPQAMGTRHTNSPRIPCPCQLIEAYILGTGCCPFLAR
inactive: [1] -0.088 | [2] -0.005 | [3] 0.112 | [5] 0.093 | [9] 0.013 | [7] 0.098 | [8] 0.025 | [10] -0.123
active: [4] 0.536

UFM1 (UniProt P61960)
UniProt P61960, sequence (P61960 whole entry, looked up): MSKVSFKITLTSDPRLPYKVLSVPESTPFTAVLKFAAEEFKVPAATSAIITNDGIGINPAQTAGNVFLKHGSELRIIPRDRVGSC
inactive: [1] 0.025 | [2] -0.13 | [3] -0.092 | [4] 0.023 | [5] -0.026 | [6] 0.043 | [7] 0.029 | [8] -0.062

TMEM179B (UniProt Q7Z7N9)
inactive: [1] 0.05 | [2] 0.052 | [3] 0.029 | [5] 0.026 | [9] 0.039 | [7] -0.027 | [10] -0.128
active: [4] -0.44

TTI2 (UniProt Q6NXR4)
active: [2] -0.414
inactive: [1] -0.173 | [3] 0.021 | [4] 0.085 | [5] -0.016 | [6] 0.09 | [7] -0.01 | [8] 0.03

TUBA4A (UniProt C9JJQ8)
inactive: [1] -0.115 | [2] 0.099 | [6] 0.09 | [7] -0.078 | [8] 0.114

USP48 (UniProt Q86UV5)
inactive: [1] -0.159 | [3] 0.059 | [5] -0.045 | [7] 0.101
